Measurements published in PubChem BioAssay.
A number with no mark means an inactive call. Active and inactive are the calls of the source.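 The calls were made as follows, unless noted: active = mean inhibition above 46.68%, the untreated control wells mean plus 3 SD; inactive = the rest.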

Experiments:
[1] = target: Nuclear receptor coactivator 1 (Homo sapiens) (UniProt Q15788); assay: NCOA1 GAL4-fusion reporter inhibition – cell-based, luminescence, quadruplicate, confirmation (AID 588820); details: HEK293 GAL4-SRC1 luciferase reporter, at 3.6 µM, stronger effect = higher value;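 also: 0% = DMSO wells and 100% = gossypol 36 µM treated wells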
Chain of Nuclear receptor coactivator 1 (Homo sapiens) (Q15788 whole entry, looked up, the tested form may be a part): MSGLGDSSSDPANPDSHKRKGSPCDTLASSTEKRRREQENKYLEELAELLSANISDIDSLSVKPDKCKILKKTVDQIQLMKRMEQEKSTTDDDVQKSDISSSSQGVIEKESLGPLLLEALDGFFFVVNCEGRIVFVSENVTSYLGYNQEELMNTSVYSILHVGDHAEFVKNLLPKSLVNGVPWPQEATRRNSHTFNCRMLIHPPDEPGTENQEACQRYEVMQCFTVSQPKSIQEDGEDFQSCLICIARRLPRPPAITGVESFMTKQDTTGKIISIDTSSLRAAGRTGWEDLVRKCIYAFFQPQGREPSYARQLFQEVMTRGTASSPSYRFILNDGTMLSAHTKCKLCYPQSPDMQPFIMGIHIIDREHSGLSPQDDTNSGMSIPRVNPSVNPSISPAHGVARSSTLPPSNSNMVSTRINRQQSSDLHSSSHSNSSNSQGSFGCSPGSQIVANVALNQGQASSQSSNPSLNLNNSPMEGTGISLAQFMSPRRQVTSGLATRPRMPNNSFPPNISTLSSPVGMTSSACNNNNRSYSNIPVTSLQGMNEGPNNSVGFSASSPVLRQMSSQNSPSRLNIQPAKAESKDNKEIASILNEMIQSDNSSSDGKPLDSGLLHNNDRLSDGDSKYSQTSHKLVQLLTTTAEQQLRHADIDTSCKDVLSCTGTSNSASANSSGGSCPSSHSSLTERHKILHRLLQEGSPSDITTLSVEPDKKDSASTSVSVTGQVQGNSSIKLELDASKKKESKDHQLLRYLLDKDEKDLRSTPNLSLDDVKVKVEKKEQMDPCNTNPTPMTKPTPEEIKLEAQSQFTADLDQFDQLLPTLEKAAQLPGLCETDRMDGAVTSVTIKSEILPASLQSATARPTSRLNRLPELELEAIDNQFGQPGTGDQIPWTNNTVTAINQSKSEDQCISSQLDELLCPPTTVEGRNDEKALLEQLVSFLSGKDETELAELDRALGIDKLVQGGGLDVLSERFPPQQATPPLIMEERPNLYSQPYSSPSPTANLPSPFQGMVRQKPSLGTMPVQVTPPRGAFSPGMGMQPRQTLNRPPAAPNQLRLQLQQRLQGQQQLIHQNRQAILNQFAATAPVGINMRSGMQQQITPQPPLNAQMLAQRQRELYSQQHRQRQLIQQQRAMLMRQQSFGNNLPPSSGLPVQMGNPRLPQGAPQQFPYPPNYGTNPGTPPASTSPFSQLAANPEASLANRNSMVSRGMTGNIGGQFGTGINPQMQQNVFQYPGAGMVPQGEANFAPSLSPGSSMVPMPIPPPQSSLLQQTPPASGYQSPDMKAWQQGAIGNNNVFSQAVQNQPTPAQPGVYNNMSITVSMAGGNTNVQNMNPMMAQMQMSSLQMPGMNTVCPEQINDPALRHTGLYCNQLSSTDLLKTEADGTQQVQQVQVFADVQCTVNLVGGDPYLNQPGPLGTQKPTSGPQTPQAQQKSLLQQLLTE

[2] = repression of VP16-driven luciferase reporter – cell-based, luminescence, high throughput, counter-screen for SRC1 inhibitor project (AID 588824; in the data active = inhibition above about 25%); details: cell-based VP16 transactivation luciferase luminescence; at 3.6 µM; stronger effect = higher value

| SMILES | inhibition [1] | inhibition [2] |
| --- | --- | --- |
| CCOC(=O)N1CCC(Nc2ncnc3c2cnn3-c2ccc(C)cc2C)CC1 | -5.68% | 29% (active) |
| CCOC(=O)c1c(NC(=O)COc2ccccc2C#N)sc2c1CC(C)(C)NC2(C)C | -41.5% | -13.1% |
| O=C1c2cccc(NCCCNCCO)c2C(=O)c2cccc(NCCCNCCO)c21 | 7.28% | 16.3% |
| Cc1noc(C)c1COC(=O)CCN1c2ccccc2Sc2ccccc21 | 0.23% | -13.4% |
| CCN1CCS/C1=C/C=C/C1=[N+](CC)CCS1 | -22.7% | 47% (active) |
| CCOC(=O)C1=C(COC(=O)Cc2ccc(Br)cc2)NC(=O)NC1C (centres undefined) | -7.28% | -12.6% |
| CCOc1cccc(/C=N/NC(=O)c2cc(C3CC3)[nH]n2)c1O | 21.5% | 21.7% |
| S=C(NC1CCCCC1)N1CCOCCOCCN(C(=S)NC2CCCCC2)CCOCCOCC1 | 7.13% | 7.75% |
| CCC(C)OC(=O)C[N+](C)(C)CCOC1CC2CCC1(C)C2(C)C (centres undefined) | 5.52% | 2.28% |
| CCOc1ccc(-c2nnc3ccc(SCC(=O)NCc4ccco4)nn23)cc1 | -6.9% | -3.63% |
| N#CC(C#N)=NNc1ccc2cn[nH]c2c1 | 14.6% | 31.6% (active) |
| CN(CC(=O)NNC(=O)Cc1ccccc1F)S(=O)(=O)c1ccc(Cl)cc1 | -12.3% | 4.4% |
| O=C(CNC(=O)c1cccc(F)c1)N/N=C/c1cc(Br)ccc1OC(=O)/C=C/c1ccco1 | 3.9% | 6.51% |
| O=C(Nc1ccc(Cl)c(Cl)c1)c1cccc(S(=O)(=O)NCc2cccnc2)c1 | 6.28% | 25.9% (active) |
| CC(C)n1c(SCC(=O)Nc2nc3c(s2)CCCC3)nc2c1c(=O)n(C)c(=O)n2C | 29.2% | 23.6% |
| O=C(CNC(=O)Cc1ccccc1)N=Nc1c(O)n(Cc2ccc3c(c2)OCO3)c2ccccc12 | 3.52% | 3.04% |
| CC1CCCCN1c1ncnc2ccccc12 (centres undefined) | 18.5% | 17.9% |
| COc1ccc(OC)c(S(=O)(=O)NCC(c2ccc3c(c2)OCO3)N2CCOCC2)c1 (centres undefined) | -16.7% | -6.55% |
| CC(=O)NCCOc1nc(N(C)C)nc(N(C)C)n1 | -4.35% | 0% |
| NC(N)=N/N=C/c1ccc(Cl)c([N+](=O)[O-])c1 | -20.2% | -0.27% |
| CC1CC(C)CN(c2ncc3c(n2)CC(c2ccc(Cl)cc2)CC3=O)C1 (centres undefined) | -7.75% | 3.59% |
| COc1ccc(C(=O)Oc2ccc(/C=N/NC(=O)c3ccccc3OC)cc2[N+](=O)[O-])cc1 | -11.5% | -0.66% |
| CCCCC(=O)NC(c1ccc(N(CC)CC)cc1)c1ccc2cccnc2c1O (centres undefined) | 69.3% (active) | 63.8% (active) |
| Cc1ccc(O)c(Nc2ncnc3ccc([N+](=O)[O-])cc23)c1 | 17.6% | 23.6% |

| SMILES | inhibition [1] | inhibition [2] |
| --- | --- | --- |
| CCCCc1ccc(NC(=O)c2ccc(N(C)S(C)(=O)=O)cc2)cc1 | -25.4% | 31.3% (active) |
| Oc1c(C(Nc2nc3ccccc3s2)c2ccco2)ccc2cccnc12 (centres undefined) | 28.4% | 29.8% (active) |
| COc1ccc(-c2n[nH]c(=S)n2-c2ccc(C)cc2)cc1 | -68.5% | -40% |
| COc1ccc(CCN2C(=O)C3C4C=CC(C3C2=O)C2C(=O)N(CCc3ccc(OC)c(OC)c3)C(=O)C42)cc1OC (centres undefined) | -5.96% | 11.5% |
| O=C(NCc1ccncc1)C1CCCN(S(=O)(=O)c2ccc(Br)cc2)C1 (centres undefined) | -1.35% | 14.6% |
| CCOc1cccc(C(=O)Nc2nc(-c3ccc(S(=O)(=O)N4CCOCC4)cc3)cs2)c1 | -29.3% | -6.23% |
| O=C(CCCCC(=O)NN=Cc1ccccc1O)NN=Cc1ccccc1O | 37.3% | 39% (active) |
| COc1ccc(C(=O)Nc2ccc(Cl)c(S(=O)(=O)N3CCOCC3)c2)cc1 | -18.1% | 1.15% |
| CC(=O)N/C(=N/c1nc(C)cc(C)n1)Nc1cccc(C)c1C | -0.27% | -6.32% |
| Cc1ccc(C(=O)Nc2c3c(nn2C(C)(C)C)CS(=O)(=O)C3)cc1[N+](=O)[O-] | -11% | -9.8% |
| COc1cc2c3c([nH]c2cc1F)C(=O)NCC3 | 19.2% | 14.9% |
| O=C(COc1ccc([N+](=O)[O-])cc1)Nc1ccccc1C(=O)NC1CC1 | 2.87% | -1.57% |
| COc1ccc2cc3c(N)nn(C(=O)c4cccc([N+](=O)[O-])c4)c3nc2c1 | 51.3% (active) | 36.1% (active) |
| COc1ccc(NC(=O)c2ccccc2Cl)cc1NC(=O)CN1CCOCC1 | -11.8% | -7.93% |
| CCc1c(C)nc2c(C)cccc2c1SCCC#N | 24.9% | 8.27% |
| Cc1ccc(S(=O)(=O)N2CCN(c3ncnc4sccc34)CC2)cc1C | -1.32% | 21.7% |
| COc1ccc(C(=O)NNC(=O)C(=O)Nc2ccc(C)c(Cl)c2)cc1 | 5.87% | -0.11% |
| O=C(NCc1ccccn1)c1ccc(OC2CCN(Cc3ccc(F)cc3F)CC2)cc1 | -0.3% | 3.5% |
| COCCn1c(C)cc(/C=C2/NC(=O)N(c3cccc(Cl)c3)C2=O)c1C | -34.5% | -40.5% |
| Cc1cc(OCCCN2CCCC2)ccc1Cl | -14.7% | -11.8% |
| CC(=O)c1c(C)[nH]c(C(=O)COc2ccc3ccc(=O)oc3c2)c1C | -13.5% | 4.04% |
| COc1ccc(C(O)(C(C)C)C(CN2CCOCC2)c2ccc(Cl)cc2)cc1 (centres undefined) | 16.2% | 13.8% |
| Cc1nc2ccccn2c1-c1ccnc(=S)[nH]1 | 31.1% | 11.1% |
| CS(=O)(=O)c1ccc(NC(=O)CCN2C(=O)C3CCCCC3C2=O)cc1 (centres undefined) | -9.83% | -10.5% |

| SMILES | inhibition [1] | inhibition [2] |
| --- | --- | --- |
| COc1ccccc1CNC(=O)Cn1nnnc1CN(C)C(C)C | -0.61% | 9.79% |
| CN(C)C(=O)c1cccc(-c2cnc3cccnn23)c1 | -7.49% | 7.53% |
| CCc1nnc(SCc2ccc(C(=O)OC)o2)n1N | -6.33% | 4.87% |
| COc1ccc(Cl)cc1NC(=O)CSc1nc(=O)n(CCN(C)C)c2c1CCCC2 | -13.4% | -0.03% |
| Cc1ccc2cc3cc(C(=O)NCc4ccco4)oc3nc2c1 | -10% | 36% (active) |
| CN(CC(=O)Nc1c(Cl)cccc1Cl)C(=O)CNC(=O)c1ccc2ccccc2c1 | -23.2% | -11.1% |
| CC[C@H](C)[C@H](NC(N)=O)C(=O)NCCc1ccc(OC)c(OC)c1 | -11% | -10.9% |
| CCN(Cc1ccncc1)C(=O)CC1C(=O)NCCN1Cc1ccc(F)c(F)c1 (centres undefined) | 30.1% | 17% |
| CCN1CCN(c2ccc(S(=O)(=O)N3CCCCC3)cc2NC(=O)c2cccc(Cl)c2)CC1 | -2.97% | -2.54% |
| OC(CN1CCN(c2cccc(Cl)c2)CC1)c1ccccc1 (centres undefined) | -16.2% | -6.51% |
| O=C(NC(=S)Nc1cccc(Cl)c1N1CCCCC1)c1ccco1 | -11.6% | 7.26% |
| CN(C)/C=C/C(=O)c1ccn(S(=O)(=O)c2ccccc2)c1 | -2.09% | -2.37% |
| CN(C)S(=O)(=O)c1ccc(N2CCCC2)c(C(=O)OCC(=O)NC2(C#N)CCCCC2)c1 | 4.07% | -9.13% |
| Cc1nnc(N2CCCC(C(=O)NCc3ccc(OC(C)C)cc3)C2)c2nn(-c3ccccc3)c(C)c12 (centres undefined) | -12.5% | -13.1% |
| COc1ccc(-c2nc(N3CCOCC3)nc3n[nH]c(N)c23)cc1 | 5.53% | 17.9% |
| CC(=O)c1cn(CCOc2cc(C)ccc2C)c2ccccc12 | -27% | 33.7% (active) |
| Cc1sc(NC(=O)c2ccco2)c(C(c2cccnc2)N2CCC(C)CC2)c1C (centres undefined) | -5.49% | 26.1% (active) |
| Cc1ccc(N2CC(C(=O)N3CCC(C(=O)NCCCOC(C)C)CC3)CC2=O)cc1 (centres undefined) | -30.7% | -8.26% |
| Cc1cnccc1NC(=O)c1cccs1 | -0.39% | 0.67% |
| CCOC(=O)C(Cc1c(F)cccc1Cl)c1ccno1 (centres undefined) | -2.31% | -14.2% |
| O=C1c2cccc(OCc3ccc(F)cc3)c2CCN1Cc1ccccc1 | 20.6% | 13.6% |
| CC(=O)OCC1OC(n2cc(F)c(=O)[nH]c2=O)C(OC(C)=O)C1OC(C)=O (centres undefined) | 5.02% | 22.9% |
| O=C(COC(=O)C1CCN(c2ccc(C(F)(F)F)cn2)CC1)NCc1cccc(Cl)c1 | 1.02% | -3.36% |
| Cc1ccc(S(=O)(=O)N2[C@@H](c3cccc(Cl)c3)C(C(=O)OC(C)(C)C)=CC[C@H]2c2ccc(C(C)C)cc2)cc1 | 0.74% | 11.2% |
